PubChem BioAssay AID1159580 (chemical genetic matrix, 2015)
“And” between values parts separate entries of the source, which are not always exact repeats. Equal entries are not always repeated. In all, about 5,500 compounds went through this assay and about 2,000 (36%) were called active. Another 18% or so got no clear call; they are omitted. Cut-off read from the data, not from the text of the source: active = normalized growth mostly below about 0.91 (no sharp cut-off); inconclusive = no clear call, values can overlap the other calls; inactive = mostly above about 0.92. Some of the results follow.

Assay: chemical genetic growth profiling, strain panel (AID 1159580);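 note: tested at 20 µM; growth read once vehicle control cultures reached saturation at 30 °C; 1 = growth at the plate median or of vehicle wells; lower values mean less growth of the strain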
Details: S. cerevisiae deletion strains, growth OD
[1] = locus YHR030C, strain SLT2, stronger effect = lower value
[2] = locus YHR079C, strain IRE1, stronger effect = lower value
[3] = locus YJL095W, strain BCK1, stronger effect = lower value
[4] = locus YJR066W, strain TOR1, stronger effect = lower value
[5] = locus YLR113W, strain HOG1, stronger effect = lower value
[6] = locus YNL183C, strain NPR1, stronger effect = lower value
[7] = locus YOR231W, strain MKK1, stronger effect = lower value
[8] = locus YPL256C, strain CLN2, stronger effect = lower value

Measured: normalized growth

CC(=O)Oc1cc(C)c2c(c1C=O)Oc1c(c(C)c(OC(C)=O)c3c1C(OC(C)=O)OC3=O)OC2=O (stereo unspecified)
active: [5] 0.821
inactive: [1] 0.877 | [2] 0.883 | [3] 0.905 | [4] 0.857 | [6] 0.853 | [7] 0.876 | [8] 0.829

COc1cc(C)c2c(c1C=O)Oc1c(c(C)c(O)c3c1C(O)OC3=O)OC2=O (stereo unspecified)
inactive: locus YAL013W, strain DEP1, stronger effect = lower value 1 | locus YAL021C, strain ccr4, stronger effect = lower value 1.01 | locus YAL026C, strain drs2, stronger effect = lower value 1.02 | locus YAL030W, strain snc1, stronger effect = lower value 1.02 | locus YBL061C, strain skt5, stronger effect = lower value 1.02 | locus YBR009C, strain hhf1, stronger effect = lower value 1.03 | locus YBR021W, strain FUR4, stronger effect = lower value 1.01 | locus YBR023C, strain chs3, stronger effect = lower value 1.05 | locus YBR171W, strain sec66, stronger effect = lower value 1.02 | locus YBR229C, strain ROT2, stronger effect = lower value 0.949 | locus YBR231C, strain swc5, stronger effect = lower value 1.01 | locus YBR279W, strain paf1, stronger effect = lower value 1.01 | locus YCL011C, strain gbp2, stronger effect = lower value 1.03 | locus YCL016C, strain dcc1, stronger effect = lower value 1.03 | locus YCL029C, strain bik1, stronger effect = lower value 0.984 | locus YCL061C, strain MRC1, stronger effect = lower value 1.02 | locus YCL069W, strain vba3, stronger effect = lower value 1.01 | locus YCR088W, strain abp1, stronger effect = lower value 1.01 | locus YDL005C, strain med2, stronger effect = lower value 0.946 | locus YDL035C, strain GPR1, stronger effect = lower value 0.965 | locus YDL040C, strain nat1, stronger effect = lower value 1.01 | locus YDL074C, strain BRE1, stronger effect = lower value 0.959 | locus YDL101C, strain DUN1, stronger effect = lower value 0.99 | locus YDL185W, strain tfp1, stronger effect = lower value 0.972 | locus YDL192W, strain arf1, stronger effect = lower value 0.984 | locus YDR001C, strain nth1, stronger effect = lower value 1.01 | locus YDR069C, strain doa4, stronger effect = lower value 1 | locus YDR101C, strain arx1, stronger effect = lower value 0.981 | locus YDR137W, strain rgp1, stronger effect = lower value 1.06 | locus YDR150W, strain NUM1, stronger effect = lower value 0.994 | locus YDR159W, strain sac3, stronger effect = lower value 1.02 | locus YDR162C, strain NBP2, stronger effect = lower value 0.941 | locus YDR195W, strain ref2 0.924 | locus YDR297W, strain sur2, stronger effect = lower value 1.01 | locus YDR318W, strain mcm21, stronger effect = lower value 1 | locus YDR334W, strain swr1, stronger effect = lower value 1 | locus YDR335W, strain msn5, stronger effect = lower value 1.01 | locus YDR388W, stronger effect = lower value 0.997 | locus YDR392W, strain spt3, stronger effect = lower value 1 | locus YDR502C, strain sam2, stronger effect = lower value 1.04 | locus YEL003W, strain gim4, stronger effect = lower value 1.02 | locus YEL037C, strain rad23, stronger effect = lower value 1.02 | locus YEL061C, strain CIN8 (second series), stronger effect = lower value 1 | locus YEL061C, strain CIN8, stronger effect = lower value 0.974 | locus YER015W, strain faa2, stronger effect = lower value 1.01 | locus YER016W, strain bim1, stronger effect = lower value 1.02 | locus YER110C, stronger effect = lower value 0.981 | locus YER111C, strain swi4, stronger effect = lower value 1.01 | locus YER155C, strain BEM2 (second series), stronger effect = lower value 1.02 | locus YER155C, strain BEM2, stronger effect = lower value 0.995 | locus YER167W, strain BCK2, stronger effect = lower value 0.986 | locus YFR010W, strain ubp6, stronger effect = lower value 1.02 | locus YGL078C, strain dbp3, stronger effect = lower value 1.02 | locus YGL086W, strain mad1, stronger effect = lower value 1.01 | locus YGL167C, strain pmr1, stronger effect = lower value 1.01 | locus YGL173C, strain kem1, stronger effect = lower value 1.03 | locus YGL227W, strain vid30, stronger effect = lower value 1.02 | locus YGL240W, strain doc1, stronger effect = lower value 1.08 | locus YGL248W, strain PDE1, stronger effect = lower value 1.02 | locus YGL253W, strain hxk2, stronger effect = lower value 1.02 | locus YGR135W, strain pre9, stronger effect = lower value 1.06 | locus YGR252W, strain gcn5, stronger effect = lower value 1.05 | locus YHR013C, strain ard1, stronger effect = lower value 1.05 | locus YHR027C, strain rpn1, stronger effect = lower value 1.01 | [1] 0.992 and 0.99 | locus YHR079C, strain IRE1 (second series), stronger effect = lower value 0.991 | [2] 0.994 | locus YHR094C, strain hxt1, stronger effect = lower value 0.982 | locus YHR129C, strain ARP1, stronger effect = lower value 0.984 | locus YHR142W, strain chs7, stronger effect = lower value 1.05 | locus YHR200W, strain rpn10, stronger effect = lower value 0.999 | locus YIL066C, strain RNR3, stronger effect = lower value 0.97 | locus YIL073C, strain SPO22, stronger effect = lower value 1.06 | locus YIL125W, strain kgd1, stronger effect = lower value 0.984 | locus YIR030C, strain dcg1, stronger effect = lower value 0.982 | locus YJL092W, strain hpr5, stronger effect = lower value 1.01 | locus YJL095W, strain BCK1 (second series), stronger effect = lower value 1.02 | [3] 1.08 and 0.976 | locus YJL115W, strain asf1, stronger effect = lower value 1 | locus YJL129C, strain trk1, stronger effect = lower value 1.03 | locus YJL134W, strain LCB3, stronger effect = lower value 0.986 | locus YJL154C, strain vps35, stronger effect = lower value 1.02 | locus YJL164C, strain tpk1, stronger effect = lower value 1.03 | locus YJL166W, strain qcr8, stronger effect = lower value 1.03 | locus YJL168C, strain set2, stronger effect = lower value 0.993 | locus YJL187C, strain SWE1 (second series), stronger effect = lower value 0.988 | locus YJL187C, strain SWE1, stronger effect = lower value 1.02 | [4] 0.919 | locus YKL009W, strain mrt4, stronger effect = lower value 0.948 | locus YKL068W, stronger effect = lower value 0.983 | locus YKL085W, strain MDH1 (second series), stronger effect = lower value 0.968 | locus YKL085W, strain MDH1, stronger effect = lower value 0.968 | locus YKL160W, strain elf1, stronger effect = lower value 1.03 | locus YKL190W, strain CNB1, stronger effect = lower value 0.989 | locus YKR001C, strain vps1, stronger effect = lower value 0.991 | locus YKR026C, strain gcn3, stronger effect = lower value 1.01 | locus YKR091W, strain srl3, stronger effect = lower value 1.01 | locus YLL001W, strain dnm1, stronger effect = lower value 1.01 | locus YLL026W, stronger effect = lower value 1.02 | locus YLL041C, strain sdh2, stronger effect = lower value 1.01 | locus YLR027C, strain aat2, stronger effect = lower value 1 | locus YLR039C, strain RIC1, stronger effect = lower value 1.01 | locus YLR058C, strain SHM2, stronger effect = lower value 0.966 | locus YLR102C, strain apc9, stronger effect = lower value 0.986 | [5] 0.956 | locus YLR221C, strain rsa3, stronger effect = lower value 1.03 | locus YLR258W, strain gsy2, stronger effect = lower value 1.03 | locus YLR262C, strain YPT6 (second series), stronger effect = lower value 1.06 | locus YLR268W, strain sec22, stronger effect = lower value 0.975 | locus YLR320W, strain mms22, stronger effect = lower value 1.06 | locus YLR330W, strain CHS5, stronger effect = lower value 0.983 | locus YLR342W, strain FKS1 (second series), stronger effect = lower value 0.99 | locus YLR342W, strain FKS1, stronger effect = lower value 1.03 | locus YLR357W, strain rsc2, stronger effect = lower value 0.997 | locus YLR370C, strain arc18, stronger effect = lower value 1.02 | locus YLR371W, strain rom2, stronger effect = lower value 0.972 | locus YLR384C, strain iki3, stronger effect = lower value 1.01 | locus YLR418C, strain cdc73, stronger effect = lower value 1.05 | locus YML016C, strain PPZ1, stronger effect = lower value 0.985 | locus YML032C, strain rad52, stronger effect = lower value 0.985 | locus YML120C, strain ndi1, stronger effect = lower value 1.02 | locus YML124C, strain tub3, stronger effect = lower value 0.996 | locus YMR058W, strain fet3, stronger effect = lower value 0.996 | locus YMR078C, strain ctf18, stronger effect = lower value 0.995 | locus YMR125W, strain sto1, stronger effect = lower value 0.999 | locus YMR129W, stronger effect = lower value 1.01 | locus YMR205C, strain PFK2, stronger effect = lower value 1.03 | locus YMR223W, strain ubp8, stronger effect = lower value 1 | locus YMR231W, strain pep5, stronger effect = lower value 1.02 | locus YMR307W, strain GAS1, stronger effect = lower value 0.922 | locus YNL067W, strain RPL9B, stronger effect = lower value 1 | locus YNL071W, strain lat1, stronger effect = lower value 1.02 | locus YNL128W, strain TEP1, stronger effect = lower value 0.918 | [6] 0.935 | locus YNL209W, strain ssb2, stronger effect = lower value 1 | locus YNL233W, strain BNI4, stronger effect = lower value 1.02 | locus YNL248C, strain rpa49, stronger effect = lower value 1.05 | locus YNL250W, strain rad50, stronger effect = lower value 0.984 | locus YNL271C, strain bni1, stronger effect = lower value 0.989 | locus YNL298W, strain CLA4, stronger effect = lower value 0.987 | locus YNL307C, strain MCK1, stronger effect = lower value 1 | locus YNL322C, strain KRE1 (second series), stronger effect = lower value 1.01 | locus YNR049C, strain mso1, stronger effect = lower value 1.02 | locus YNR052C, strain pop2, stronger effect = lower value 1.02 | locus YOL012C, strain htz1 0.777 | locus YOL147C, strain pex11, stronger effect = lower value 0.991 | locus YOR001W, strain rrp6, stronger effect = lower value 1.03 | locus YOR061W, strain CKA2, stronger effect = lower value 0.952 | locus YOR069W, strain VPS5, stronger effect = lower value 0.992 | locus YOR070C, strain gyp1, stronger effect = lower value 1.01 | locus YOR080W, strain dia2, stronger effect = lower value 1.02 | locus YOR083W, strain WHI5, stronger effect = lower value 1.03 | locus YOR106W, strain vam3, stronger effect = lower value 1.03 | locus YOR136W, strain idh2, stronger effect = lower value 0.987 | locus YOR144C, strain elg1, stronger effect = lower value 0.99 | locus YOR184W, strain ser1, stronger effect = lower value 0.959 | [7] 0.975 | locus YOR265W, strain rbl2, stronger effect = lower value 1.01 | locus YOR270C, strain vph1, stronger effect = lower value 1.15 | locus YOR290C, strain snf2, stronger effect = lower value 1.01 | locus YOR316C, strain cot1, stronger effect = lower value 1 | locus YPL051W, strain arl3, stronger effect = lower value 1.04 | locus YPL055C, strain LGE1, stronger effect = lower value 0.899 | locus YPL078C, strain atp4, stronger effect = lower value 1.03 | locus YPL106C, strain sse1, stronger effect = lower value 1.02 | locus YPL240C, strain hsp82, stronger effect = lower value 1.01 | locus YPL241C, strain CIN2, stronger effect = lower value 0.995 | [8] 0.974 | locus YPR119W, strain clb2, stronger effect = lower value 1 | locus YPR141C, strain kar3, stronger effect = lower value 0.979 | locus YPR163C, strain tif3, stronger effect = lower value 1 | locus YPR167C, strain met16, stronger effect = lower value 1.02 | strain wtn01, stronger effect = lower value 0.976
